Screening results from PubChem.
Sm TGR block: inhibitors of Schistosoma mansoni thioredoxin glutathione reductase. Q962Y6. purified TGR, DTNB reduction, TNB absorbance 405 nm. Potency, µM (top dose mostly 114 µM), inactives show top-dose activity change, negative = inhibition, usual class: inhibitors. actives 3% (n = 360,000). AID 485364; active = well fitted inhibition curve with a large enough effect; inconclusive = small, poorly fitted or top-dose-only effect; inactive = no such curve, though single readings can be large or run the other way; also: potency is read from the fitted curve at half-maximal effect; % is scaled to controls: 0 for no effect and ±100 for the full control effect; nearly all actives have a fitted effect of over 60% in size
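Kinetic colorimetric format: TGR-catalysed, NADPH-driven DTNB reduction monitored via TNB absorbance. Enzyme dispensed at 20 nM; compound exposure 15 min at room temperature before reaction start.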
CHX counter: affects cycloheximide protein synthesis inhibition readout, counter-screen | cell reporter, cycloheximide protein synthesis inhibition counterscreen | max response, % | actives 12% (n = 300,000) | AID 2314; in the data active = max response mostly above about 13%, no sharp cut-off; inactive = mostly below about 14%; also: read at 38.3 µM for the half of the compounds with a filed dose; 0% is about no effect
Shiga inhibitor: blocks Shiga toxin action in Vero cells; inhibition, % at 38.7 µM; Vero cells, Shiga toxin protein synthesis inhibition reporter; actives 9.2% (n = 290,000); in the data active = inhibition mostly above about 28%, no sharp cut-off; inactive = mostly below about 43%; also: 0% is about no effect
FMDV inh: foot and mouth disease virus antiviral activity. Potency, µM (top dose mostly 57.9 µM), inactives show top-dose activity change, negative = inhibition, actives largely listed as inhibitors. FMDV antiviral cell-based qHTS. actives 1.2% (n = 410,000). AID 1159524; calls by dose curve; tested in HEK293T cells; also: read-out not given here; potency is read from the fitted curve at half-maximal effect; % is scaled to controls: 0 for no effect and ±100 for the full control effect; nearly all actives have a fitted effect of over 45% in size
* = called active by the depositor; ? = inconclusive; . = not tested or not shown; + = active, no number; [ ] = remark or other dose. Compounds with a hit are over-represented: about 12% of the library has one in this group of screens.

SMILES	Sm TGR block	CHX counter	Shiga inhibitor	FMDV inh
CN(C)c1ccc(NC(=O)Cn2cc(S(=O)(=O)Cc3ccccc3Cl)c3ccccc32)cc1	-11%	.	.	13%
C=CCNC(=O)c1sc(-c2ccccc2)nc1C	-14%	17*	42*	44%
Nc1nc(Nc2cccc(Cl)c2)nc(NCc2ccco2)c1[N+](=O)[O-]	-26%	34*	36	?
CSC1=NC(=O)/C(=C/c2ccc(SC)cc2)S1	1%	31*	96	19%
CN1CCN(c2ncncc2-c2cccnc2)CC1	.	.	.	11%
COC(=O)c1cc(CNC(=O)c2cccc(C)c2)cc(NC(=O)c2ccncc2)c1	.	.	.	-6%
CN(Cc1ccccc1)c1ccc(-c2nc(-c3ccco3)no2)cc1[N+](=O)[O-]	11%	.	.	36%
COc1ccc(S(=O)(=O)NNC(=S)NCCc2ccccc2)c(OC)c1	5.6µM*	-2	-7	14%
CC1CC(OP(O)(=S)c2ccc(N(C)C)cc2NC(=O)c2cccs2)CC(C)(C)C1 (stereo not given)	-8%	31*	32	1%
COC1CCCN(C(=O)c2ccc(OC3CCN(CCc4ccccc4)CC3)cc2)C1 (stereo not given)	-2%	10	-24	-6%
O=C(CSc1nc2c(c(=O)[nH]1)CCCC2)Nc1ccccc1C(F)(F)F	-2%	.	.	-4%
CC(Cc1ccccc1)[n+]1cc(/N=C(\[O-])Nc2ccccc2)on1 (stereo not given)	10%	17*	28	6%
CCCCOc1ccc(OCCNC(=O)c2ccco2)cc1	5%	20	57*	14%
CC(=NCc1cccc(Cl)c1)c1nc(-c2ccco2)oc1O	-11%	23*	49*	-9%
CSc1ccccc1OCc1cc(C(=O)N(C)Cc2c(C)n[nH]c2C)no1	-4%	14*	11	-9%
Cc1ccc(CNc2ncnc3c2cnn3-c2ccccc2)cc1	-8%	1	-5	55%
CC1=NN(c2ccccc2)C(=O)C1C=Nc1ccc(N(C)C)cc1 (stereo not given)	0%	17*	39*	-2%
CSCCC1Nc2ccc(S(=O)(=O)N3CCOCC3)cc2NC1=O (stereo not given)	50µM*	1	-6	1%
O=C(N/N=C/c1c(O)n(CCc2ccccc2)c(=O)[nH]c1=O)c1ccncc1	18µM*	-7	-15	-11%
COc1cc(/C=C(\C#N)C(=O)Nc2ccc3c(c2)OCCO3)ccc1O	7%	33*	51*	13%
N#Cc1c(OCC(=O)c2ccccc2)nc2c(c1-c1ccco1)CCc1ccccc1-2	?	-3	18	-6%
CCOC(=O)c1c(C)nc2ccccc2c1-c1ccccc1	1%	-4	-11	-15%
C=C(C)c1sc(-c2ccc(Cl)cc2)nc1C	.	.	.	59%
COc1ccc(-c2csc(NCc3ccco3)n2)cc1C	-20%	24*	114*	91%
CCOc1ccc(N2C(=O)CC(N(CCc3ccc(S(N)(=O)=O)cc3)C(C)=O)C2=O)cc1 (stereo not given)	19%	-2	-2	-2%
SMILES	Sm TGR block	CHX counter	Shiga inhibitor	FMDV inh
O=C(O)CCCC(=O)Nc1ccccc1SCCS(=O)(=O)c1ccc(Cl)cc1	40µM*	-3	1	-22%
Cc1ccc(-c2cn(-c3ccccc3)c(=S)[nH]2)cc1C	-12%	64*	113*	0%
O=C(Nc1ccccc1)c1csc(-c2ccccc2)n1	10%	26*	43*	44%
COc1ccc(NC(=O)Cn2c(=O)n(-c3cc(C)cc(C)c3)c(=O)c3oc4ccccc4c32)cc1OC	-6%	.	.	-8%
COCC(=O)Nc1cc(C(=O)N2CC3(C)CC2CC(C)(C)C3)c2c(c1)nc(-c1ccncc1)n2C (stereo not given)	.	.	.	0%
CC(=O)c1cc(F)c(N2CCN(C(=O)Cc3ccccc3)CC2)cc1C	28µM*	-4	-4	?
Cc1ccc(-c2nc3scc(CCNC(=O)Cc4ccc(Cl)cc4)n3n2)cc1	-6%	.	.	-12%
Cc1c(C(=O)NCc2ccc(F)cc2)sc2ncnc(NCC3CCCO3)c12 (stereo not given)	.	.	.	-13%
N[C@@H](CCCCNC(=O)CCCC[C@@H]1SC[C@H]2NC(=O)N[C@H]12)C(=O)O	.	11	18	.
Cc1ccc(NC(=O)c2ccc(OC(F)F)cc2)cc1S(=O)(=O)N(C)C	-20%	29*	0	?
COc1ccccc1CNC(=O)CCc1c(C)c2cc3c(C)coc3cc2oc1=O	1%	.	.	13%
O=C(Nc1ccc(NC(=O)C2CC2)nc1)c1cccs1	5%	30*	60*	35%
CCC1CCCCN1CCCNC(=O)c1ccc2nc(N3CCC(C)CC3)sc2c1 (stereo not given)	-27%	29*	90*	?
C=C(C)CNC(=O)CCc1nnc(Cc2cccc(C(F)(F)F)c2)o1	4%[57.1 µM]	44*	123*	17%
Cc1ccc2nc(-c3ccc(NC(=O)COC(=O)c4ccc(=O)[nH]c4)cc3)sc2c1	-8%	65*	61*	-35%
O=C(CC1COc2ccccc2O1)NC1CCCCC1 (stereo not given)	9%	10	24	41%
O=C1C(=Cc2ccccc2Cl)CCc2ccccc21	.	.	.	-15%
Clc1ccc(-c2cn3cc(Cl)ccc3n2)cc1	-22%	42*	74*	-48%
COC(=O)c1ccc(CN2C[C@H](Sc3ccccn3)C[C@H]2C(=O)N(C)C)cc1	.	.	.	11%
O=C(Nc1ccc2oc(-c3ccncc3)nc2c1)c1ccccc1	9%	6	18	10%
CCOC(=O)N/N=C/c1c(C)nn(-c2ccccc2Cl)c1Cl	3%	27*	33	20%
COC(=O)c1c(OCc2ccccc2)cc(=O)n2c1CCN(Cc1cccc(C)n1)CC2	.	.	.	-3%
Cc1ccccc1NC(=O)Cn1c(CCC(=O)O)ccc1-c1cccs1	40µM*	1	30	-25%
O=[N+]([O-])c1ccc(N/N=C\c2ccccc2OCc2ccccc2)cc1	-3%	-3	-10	-2%
O=C(c1cc(-c2ccco2)nc2ccccc12)N1CCN(Cc2ccccc2)CC1	14µM*	.	.	13%
SMILES	Sm TGR block	CHX counter	Shiga inhibitor	FMDV inh
O=C(Nc1nccc(-c2cccs2)n1)c1ccccc1Cl	0%	32*	53*	28%
CC(/C=C/c1ccccc1)=N\NC(=O)c1ccc2c(c1)OCCO2	6%	50*	48*	-15%
CN(C)/C=C/C(=O)c1ccc(Oc2ccccc2)cc1	6%	34*	83*	17%
CCOc1ccc(CCNC(=O)c2cn(CC)c3ccc(S(=O)(=O)N4CCc5ccccc5C4)cc3c2=O)cc1OCC	2%	.	.	-16%
Cc1cc(F)ccc1NC(=O)Nc1ccc2c(c1)OCO2	-2%	12*	11	25%
COc1ccc(CNC(=O)[C@@H]2CCCN2C(=O)[C@@H]2Cc3ccccc3CN2C(=O)OC(C)(C)C)cc1	10%	2	10	6%
Cc1ccc(N2CC(C(=O)Nc3nnc(SCC(N)=O)s3)CC2=O)cc1C (stereo not given)	1%	-1	14	-6%
CCCOc1ccc(CSc2n[nH]c(C)n2)cc1	2%	32*	55*	-24%
COc1ccccc1CN(CC(=O)NCc1ccco1)C(=O)CNS(=O)(=O)c1ccc(C)cc1	28µM*	-4	-20	0%
Cc1cccc(CNC(=O)c2ccc(Cn3c(=O)c4cccn4c4cccnc43)cc2)c1	4%	.	.	-15%
CCn1cc(Br)c(C(=O)NN)n1	1%	58*	71	24%
